Compound activity deposited in PubChem BioAssay by several laboratories.
Most compounds without a hit are left out; they make up all but 4.1% or so of the library.
MITF TRPM1 inh – MITF TRPM1 promoter inhibition in SK-MEL-5 cells | inhibition, % at 12.5 µM | 330,000 compounds, 0.83% hits | SK-MEL-5 TRPM1 promoter luciferase, 24 h | AID 488899;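 active = mean inhibition across replicates of 60% or more, whatever share of single replicates reaches that level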
TROY signal inh – blocks TROY-dependent signaling in reporter cells; Q293 LMP1-TROYcd NF-kB luciferase reporter, 4 h; inhibition, % at 10 µM; 360,000 compounds, 0.98% hits; AID 1347056;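 active = compounds whose plate-normalised and pattern-corrected inhibition of the luciferase reporter signal at the single screening dose is 50% or more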
LMP1 NFkB inh – reduces LMP1-driven NF-kappaB luciferase signal; LMP1-induced NF-kappaB luciferase reporter cells, luminescence; inhibition, % at 12.5 µM; 350,000 compounds, 0.69% hits; AID 504558; in the data active = inhibition above about 41%;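 also: 0% = neutral control wells and 100% = reference inhibitor control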
TWEAK Fn14 block – inhibitors of TWEAK-Fn14 interaction signaling; 360,000 compounds, 2% hits; inhibition, % at 10 µM; TWEAK-stimulated Fn14 reporter cells, luciferase luminescence, 8 h; AID 1159606; in the data active = inhibition above about 50%
Shn3 inh set2 – inhibitors of Schnurri-3 3'UTR reporter in osteoblasts | Clone20 osteoblast Shn3 3'UTR firefly luciferase, 24 h | inhibition, % at 12.5 µM | 360,000 compounds, 0.52% hits | AID 588674;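 active = mean inhibition of at least 75% with every replicate also reaching 75%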;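 also: 0% = median of neutral control wells and 100% = pilot-screen positive control compound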
Peg3 promoter – Peg3 promoter activity inhibition; HeLa PEG-Prom luciferase reporter, luminescence, overnight; inhibition, % at 20 µM; 360,000 compounds, 1.7% hits; AID 588405;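 active = inhibition of at least 50% at 20 µM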
An asterisk follows results filed as active; ? = inconclusive; nt = no result given.

SMILES | MITF TRPM1 inh | TROY signal inh | LMP1 NFkB inh | TWEAK Fn14 block | Shn3 inh set2 | Peg3 promoter
Cc1c(C(=O)c2ccccc2C(=O)O)sc2ccccc12 | 2 | -6 | 1 | 3 | 9 | 9
COc1ccc([C@H]2CC(=O)C=C(c3ccc4[nH]ccc4c3)C2)cc1OC | -11 | 53* | -4 | -23 | -24 | -71
CN(C)c1ccc(C=c2c3cc([N+](=O)[O-])ccc3n3c2cc(-c2ccccc2)[n+]3C)cc1 | 95* | 43 | 18 | 76* | 86* | 106*
Fc1ccc(CNC(=S)NC2CCCCCC2)cc1 | -2 | -2 | -3 | -10 | -2 | -25
CCc1c(C)nc2ncnn2c1NCCc1ccc(Cl)cc1 | 22 | 13 | 17 | 21 | 88* | 15
COc1ccc2[nH]c(-c3ccc(C)cc3)cc(=O)c2c1 | 51 | 42 | 43* | 75* | 33 | 31
COCCCNC(=O)/C=C1\Sc2ccccc2N(Cc2ccccc2F)C1=O | -49 | -29 | -4 | 103* | -46 | -109
CS(=O)(=O)Nc1ccc(C(=O)Nc2ccc(S(=O)(=O)N3CCCCC3)cc2)cc1 | -3 | 11 | -6 | 11 | 9 | 1
O=C(CSc1nnc(-c2ccccn2)o1)Nc1ccccc1F | -9 | -16 | -5 | 8 | -43 | -168
Cc1ccc(N=C2SC(C(=O)Nc3ccc(OC(F)(F)F)cc3)C(N)=C2C(=O)Nc2c(C)cc(C)cc2C)cc1 (stereo unspecified) | 17 | 13 | -2 | 64* | 16 | 30
[O-][n+]1c2c(c3c4non(O)c4ccc31)CCCC2 | 5 | 51* | -3 | 0 | 3 | 42
COc1ccccc1NS(=O)(=O)c1ccc(C)c(C(=O)NC2CCN(Cc3ccccc3)CC2)c1 | 17 | 14 | 5 | 17 | 54 | 4
NC(=N\N=Cc1ccccc1)/C(N)=N/N=Cc1ccccc1 | nt | -42 | nt | -28 | -39 | -78
COc1cccc(/C=N/NC(=O)N/N=C/c2cccc(OC)c2O)c1O | -6 | -41 | 31 | -4 | 66 | 14
O=C(N/N=C/c1cccnc1)c1ccccc1[N+](=O)[O-] | 3 | 6 | 4 | -19 | -9 | 5
CCOc1ccc(-c2nnc(N3CCCCC3)c3ccccc23)cc1 | 6 | 59* | -14 | -9 | ? | 17
Cc1cc(NC(=S)N(CCCN2CCOCC2)Cc2ccco2)ccc1Cl | 0 | 0 | -11 | -9 | 2 | 18
CCCCNC(=O)C(Sc1ccccc1)c1ccccc1 (stereo unspecified) | -8 | 11 | 3 | -6 | -4 | 4
CCN(CC)c1nc(-c2ccccc2)nc2ccccc12 | 6 | -3 | 4 | 1 | -6 | 7
CC(C)C(=O)Nc1cccc(COc2ccc(CN(Cc3ccccc3)C(=O)OC(C)(C)C)cc2)c1 | 19 | 22 | -6 | 70* | 47 | -9
N#Cc1c(-c2ccc(Cl)cc2)n(O)c2ccccc12 | 3 | 50 | 2 | 64* | 25 | -14
CC#CC[N+](C)(C)CCCCCCCCCCCC | 65* | 45 | 25 | 20 | 77 | 59*
COc1ccc(-n2c(C)cc(/C=C3/SC(=S)N(C)C3=O)c2C)cc1 | -54 | 52* | -3 | 70* | 11 | -254
CC(=O)Nc1ccccc1OCC(=O)c1cc(C)n(Cc2cccs2)c1C | 18 | 36 | -20 | 64* | 74 | -258
Cc1ccc(SCC(=O)OCn2nnc3ccccc3c2=O)cc1C | -3 | -14 | -8 | 13 | -23 | 5
SMILES | MITF TRPM1 inh | TROY signal inh | LMP1 NFkB inh | TWEAK Fn14 block | Shn3 inh set2 | Peg3 promoter
COc1cc(-c2nc(-c3ccccc3)c(-c3cccs3)[nH]2)cc(OC)c1OC | -7 | 8 | 6 | 66* | 19 | -3
COc1cccc(CNCc2ccc(OC)cc2OC)c1 | 7 | 9 | 6 | -5 | 14 | -10
CCCc1c(C(=O)N/N=C/c2ccc(OCc3ccccc3)c(OC)c2)nnn1-c1nonc1N | -64 | -8 | -14 | -26 | -19 | -89
CC(CCN1CCOCC1)c1ccccc1 (stereo unspecified) | -20 | 5 | 12 | 60* | -56 | 3
CCc1c(C2(O)CCCCC2)[nH]c2ncccc12 | 3 | -6 | -7 | 12 | 5 | 12
O=C(NCc1cccnc1)c1cc(C(=O)NCc2cccnc2)cc([N+](=O)[O-])c1 | nt | -8 | 0 | -4 | -19 | 7
COC(=O)c1ccc(CNC(=O)Cn2cnc3c(OCc4ccccc4)ncnc32)cc1 | 3 | -9 | 0 | -27 | 0 | 84*
CC(=O)/C(=C/c1ccccc1)C(=O)Nc1ccccc1C | 44 | 6 | 4 | 80* | 2 | 73*
C/C(=N\Nc1cccc2cccnc12)c1ccccc1O | -3 | -7 | -84 | 29 | -43 | -233
Cc1ccc(-n2cc(CN3CCC(CO)(Cc4cccc(C(F)(F)F)c4)CC3)cn2)cc1 | 43 | 4 | 6 | 6 | 58 | 108*
Cc1cc(C)n2c(Nc3ccc4c(c3)OCCO4)c(-c3cc4ccccc4o3)nc2n1 | nt | 85* | nt | 97* | nt | nt
CC(C)CC(N)c1csc(NC(=O)NCCc2ccccc2)n1 (stereo unspecified) | nt | 1 | nt | -11 | -4 | 25
NC(=O)[C@H]1CC2(CC(c3cccc(NC(=O)COc4ccc(Cl)cc4)c3)=NO2)CN1C(=O)C(c1ccccc1)c1ccccc1 (stereo partly specified) | 45 | 33 | 11 | 57* | -2 | 40
COc1ccc(Cc2nc3c4c(ncn3n2)Oc2c(ccc3ccccc23)C4c2ccc(OC)c(OC)c2)cc1 (stereo unspecified) | 1 | 6 | -9 | -8 | 23 | 22
CCN(C(=O)COC(=O)CCC(=O)c1ccc(Cl)cc1)c1c(N)n(Cc2ccccc2)c(=O)[nH]c1=O | nt | -13 | 1 | -1 | -24 | -10
COc1ccc(N(CC(=O)NC(C)C)S(=O)(=O)c2ccc(NC(C)=O)cc2)cc1 | -8 | 7 | -5 | 6 | 1 | 9
C[C@@H](C(=O)N[C@@H](Cc1c[nH]c2ccccc12)C(=O)O)n1nnc2ccccc2c1=O | -4 | -6 | 0 | 72* | -2 | 15
COc1ccc(-n2nc3c(N4CCC(C(=O)NCc5cccc(C)c5)CC4)nnc(C)c3c2C)cc1 | 95* | 12 | -4 | -6 | -23 | 99*
Cc1ccnc(NC(=O)Nc2ccc3c(c2)N(C)C(=O)CS3)c1 | -174 | -13 | -76 | 52* | -124 | -117
O=C(NCc1cccnc1)c1ccc(-c2ccc(Cl)cc2)o1 | -13 | -12 | -6 | -12 | 11 | -23
O=C(Nc1ccccc1)c1cc(C2CCCN(C(=O)c3ccccc3)C2)on1 (stereo unspecified) | nt | -58 | nt | -7 | -37 | -181
O=[N+]([O-])c1ccccc1COc1ccc(Cl)c2cccnc12 | -4 | -3 | -23 | 65* | -23 | -147
CCOC(=O)C1CCN(S(=O)(=O)c2c(Cl)ccc3nonc23)CC1 | 93* | 68* | 23 | 75* | 96* | 112*
Cc1ccnc(NC(=O)CCC(=O)c2cccs2)c1 | 41 | 68* | 59* | 92* | 40 | 21
